# Laboratory results from ChEMBL document CHEMBL1157539, “Thousands of chemical starting points for antimalarial lead identification” (Nature, 2010).
# Tests used:
# Type in all cases: functional
# Plasmodium falciparum [1] = assay: GSK_TCMDC: Inhibition of Plasmodium falciparum 3D7 in whole red blood cells, using parasite LDH activity as an index of growth. Test compounds present at 2uM
# Plasmodium falciparum [2] = assay: GSK_TCMDC: Inhibition of Plasmodium falciparum Dd2 in whole red blood cells, using parasite LDH activity as an index of growth. Test compounds present at 2uM
# HepG2 = assay: GSK_TCMDC: Percent inhibition of human HepG2 cell line. Test compounds present at 10uM.
Structure (SMILES),Inhibition (Plasmodium falciparum [1]) [%],Inhibition (Plasmodium falciparum [2]) [%],Inhibition (HepG2) [%]
Cc1ccnc2nc(C(=O)Nc3cc(C(F)(F)F)ccc3N3CCCCC3)nn12,96,94,7
CCC[C@@H]([C@@H](CC1CCCCC1)C(=O)N[C@H](C(=O)Nc1nccs1)C(C)(C)SC)N(O)C=O,97,98,51
CCCCc1ccc(Cc2cnc3nc(N)nc(N)c3c2C)cc1,96,5,64
COc1ccc(C(C(=O)NC2CCN(C[C@H](O)c3ccnc4ccc(OC)cc34)CC2)N2CCN(c3ccc(F)cc3)CC2)cc1 (stereo not given in full),97,86,16
Cc1cc(Cl)c(S(=O)(=O)NC(C)(C)C)cc1OCC(=O)NC1CCCCC1,93,53,10
CC(C)CCNCc1ccc(OCc2cccc(COc3ccc(CNCCC(C)C)cc3I)c2)c(I)c1.Cl,91,49,99
Cl.c1ccc2c(NCCCCCCCCCNc3ccnc4ccccc34)ccnc2c1,100,100,57
Cc1cccc2nc(-c3ccc(-c4ccc(NC(=O)Nc5cccc(C#N)c5)cc4)cc3)[nH]c12,100,100,28
CCn1c(Sc2ccc(C#N)c([N+](=O)[O-])c2)nnc1-c1ccc(Cl)cc1,97,93,0
CN(Cc1cccc(F)c1)C1CCN(c2cc(NC(=O)c3cccc(F)c3)ccn2)CC1.O=C(O)C(F)(F)F,94,13,12
CC(Cc1ccc(NC(=O)COc2ccc(CC(C)NCCc3cccc(Cl)c3)cc2)cc1)NCCc1cccc(Cl)c1 (stereo not given),100,98,100
CN(C)S(=O)(=O)c1ccc(N2C(=O)C3C(C2=O)C2(c4ccccc4)C(=O)C3(c3ccccc3)C(c3ccccc3)=C2c2ccccc2)cc1 (stereo not given),92,63,0
COc1ccc2nccc([C@@H](O)CN3CCC(NCC(=O)Nc4cc(F)cc(F)c4)CC3)c2n1.O=C(O)C(=O)O,89,28,18
N#Cc1ccc(Sc2nnc(-c3ccccc3Cl)n2CC2CCCCC2)cc1[N+](=O)[O-],85,34,30
O=C(Nc1ccccc1F)NC1CCN(c2ccnc(Nc3ccc(F)cc3)n2)CC1,99,63,13
COc1cc(F)c2ncc(Cl)c(C(O)CN3CCC(NC(=O)c4ccc5c(n4)NC(=O)CO5)CC3)c2c1.Cl (stereo not given),100,100,22
COc1cc2nc(NCCCOC(C)C)n3nc(-c4ccccc4)nc3c2cc1OC,94,97,0
CCOC(=O)c1cccc(NC(=O)Nc2cc(C)nc3ccccc23)c1,100,90,14
COc1cccc(CN2CCN(C(c3ccccc3)c3ccccc3)CC2)c1O.O=C(O)C(=O)O,99,98,6
Cc1cc(N)c2cc(NC(=O)c3ccc4ccccc4c3)ccc2n1.Cl,100,99,33
C=C1C(C(=O)OCC)=CN(CC)c2cc(O[C@H]3CCN(C(=O)OC(C)(C)C)C3)ccc21,98,75,9
CC(C)NCc1cccc(-c2cccc(-c3nc4ccccc4[nH]3)c2)c1.O=C(O)C(F)(F)F,100,22,11
N=c1c(C(=O)NCc2ccccc2)cc2c(=O)n3ccccc3nc2n1CCc1ccccc1,99,25,5
Br.CC1(C)NC(N)=NC(=N)N1OCCCCOc1ccc(Cl)cc1C1CCCCC1,93,97,56
CN1CCN(c2ccc3nccc(CCN4CCC(NCc5ccc6c(n5)NC(=O)CO6)CC4)c3n2)CC1.Cl,97,3,9
CCOc1cc(C(=O)N[C@@H](Cc2ccccc2)[C@H](O)CNCc2cc(OC)cc(OC)c2)cc(N2CCCC2=O)c1.Cl,94,63,0
Cc1nc(C)c(-c2ccc(C(F)(F)F)cc2)c(O)c1Br,98,96,0
Cc1cccc(OCC2CCN(c3ncc(C(=O)NC4CC4)cc3Cl)CC2)c1,90,78,0
CCOC(=O)c1ccc(NC(=O)N(Cc2ccc(-c3ccc(CN4CCNCC4)cc3)cc2)C2CCN(Cc3ccccc3)CC2)cc1.O=C(O)C(F)(F)F,100,93,14
CCNc1cc(C(=O)N[C@@H](Cc2ccccc2)[C@H](O)CNC2C3CC4CC(C3)CC2C4)cc(N2CCCCS2(=O)=O)c1.Cl (stereo not given in full),97,96,0
